# The list is not random: actives were taken first. Their share in the collection is about 12%.
# AmpC no deterg: AmpC beta-lactamase inhibition without detergent | hit rate 0.52% among 330,000 | Potency, µM (titrated, usually from 57.1 µM), inactives show at the highest dose activity change, negative = inhibition, hits mostly inhibitors | AmpC nitrocefin hydrolysis, absorbance 480 nm, 0.0001% Triton | P00811 | AID 485341;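 also: plate controls were no compound for no effect and no enzyme for full effect; nearly all actives have a fitted effect of over 20% in size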
# Target sequence (P00811 whole entry, looked up): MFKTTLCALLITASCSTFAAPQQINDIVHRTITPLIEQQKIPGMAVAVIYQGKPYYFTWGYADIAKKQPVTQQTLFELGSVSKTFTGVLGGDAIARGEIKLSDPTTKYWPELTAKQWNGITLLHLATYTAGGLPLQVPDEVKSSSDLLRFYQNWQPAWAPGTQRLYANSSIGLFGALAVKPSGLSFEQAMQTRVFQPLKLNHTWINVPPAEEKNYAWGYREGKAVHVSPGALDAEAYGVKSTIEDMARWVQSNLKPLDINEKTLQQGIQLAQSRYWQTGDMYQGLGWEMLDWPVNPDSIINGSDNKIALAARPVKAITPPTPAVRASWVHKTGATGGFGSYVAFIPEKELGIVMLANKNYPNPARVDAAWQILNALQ
#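 20 mM phosphate pH 7.0 + 0.01% (detergent screen) or 0.0001% Triton X-100; 5.3 nM AmpC reagent; cpd preinc 15 min RT; nitrocefin (800 uM stock) to start; A480 q20 s × 4 min; Activity was normalised to no-enzyme and no-compound control wells.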
# Pf growth 96h: inhibits malaria parasite growth, 96 h. P. falciparum luciferase reporter growth, 96 h. Potency, µM (top dose mostly 28.7 µM), for inactives: at the top dose activity change, negative = inhibition, most hits filed as inhibitors. hit rate 6.9% among 320,000. AID 504834; also: % is scaled to controls: 0 for no effect and ±100 for the full control effect
#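 Luminescence readout: decreased luciferase signal marks inhibited growth of reporter-expressing P. falciparum in infected red cells (2% hematocrit, 0.05% parasitemia final), exposed to compound two generations (96 h, 37 C, 5% CO2).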
# SARS PLP yeast: inhibitors of SARS-CoV papain-like protease in yeast | S. cerevisiae expressing SARS-CoV PLpro, growth rescue | Potency, µM (doses to about 32.9 µM), without a hit: at the highest dose activity, positive = growth rescue, hits mostly activators | hit rate 0.19% among 330,000; calls by dose curve; also: 0% is about no effect; nearly all actives have a fitted effect of over 55% in size
# Pf growth 48h: P. falciparum growth inhibition at 48 hours (one generation). hit rate 5.9% among 310,000. Potency, µM (highest dose often 28.7 µM), without a hit: at the highest dose activity change, negative = inhibition, actives largely listed as inhibitors. P. falciparum luciferase growth in erythrocytes, 48 h; also: % is scaled to controls: 0 for no effect and ±100 for the full control effect
#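 In quantitative HTS format, infected erythrocytes bearing luciferase-reporter parasites were treated for a single generation at 37 C. Luminescence after adding detection reagent served as the growth measure.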
# AmpC detergent: AmpC beta-lactamase inhibition with detergent present. hit rate 0.041% among 370,000. Potency, µM (titrated, usually from 114 µM), for the others: at the highest dose activity change, negative = inhibition, usual class: inhibitors. AmpC hydrolysis of nitrocefin, absorbance 480 nm, 0.01% Triton;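 also: 0% = no-compound wells and -100% = no-enzyme wells; nearly all actives have a fitted effect of over 25% in size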
#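 AmpC (5.3 nM in the dispensed reagent) in 20 mM phosphate pH 7.0 with 0.01% (detergent screen) or 0.0001% Triton X-100 was preincubated with compounds for 15 min at room temperature. Nitrocefin was then added from an 800 uM solution, and hydrolysis was followed at 480 nm.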
# Sm TGR block: blocks Schistosoma mansoni thioredoxin glutathione reductase; purified TGR, DTNB reduction, TNB absorbance 405 nm; Potency, µM (titrated, usually from 114 µM), for the others: top-dose activity change, negative = inhibition, actives largely listed as inhibitors; hit rate 3% among 360,000; AID 485364; also: % is scaled to controls: 0 for no effect and ±100 for the full control effect; nearly all actives have a fitted effect of over 60% in size
#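 TGR 20 nM + NADPH 100 uM (dispensed conc.), cpd preinc 15 min RT; start with NADPH (500 uM addition) then DTNB (15 mM addition). Kinetic TNB absorbance, 405 nm filter. Four-parameter Hill fit across titration.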
# * marks the source's active call; other numbers are inactive results; i = inactive; ? = inconclusive; / = not tested or not shown; [ ] = another dose, or the depositor's remark. Unless noted, calls follow the shape of the dose curve; as a rule, active = well fitted curve in the direction sought with a large enough effect; inconclusive = small, poorly fitted or top-dose-only effect, or another doubt; inactive = no such curve, though single readings can be large; an effect the other way counts as inactive or inconclusive. Potency is read from the fitted curve at half-maximal effect.
SMILES,AmpC no deterg,Pf growth 96h,SARS PLP yeast,Pf growth 48h,AmpC detergent,Sm TGR block
CCOC(=O)CNS(=O)(=O)c1cc(-c2nnc(Nc3cccc(O)c3)c3ccccc23)ccc1C,/,/,/,/,2%,-4%
CCOC(=O)c1ccc(NC(=O)CCc2c(C)nc3c(c(C)nn3C)c2C)cc1,/,/,/,/,-2%,-10%
CCOC(=O)c1ccc2c(c1)[C@@H]1C=CC[C@@H]1[C@H](c1cccc(OC)c1OC)N2,/,/,/,/,-1%,0%
O=[N+]([O-])c1ccc2c3n([n+]([O-])c2c1)CCN=C3c1ccc(Cl)cc1,-29%,?,3%,12µM*,-10%,?
COc1ccc(-n2c(SCC(=O)Nc3nccs3)nnc2-c2ccoc2C)cc1,-39%,?,-12%,/,-13%,-16%
CN(C)S(=O)(=O)c1ccc(NC(=O)c2cc3ccccc3o2)cc1,-48%,13µM*,-5%,-12%,-14%,5%
COc1cccc(C(=O)N(Cc2ccco2)c2c(N)n(Cc3ccccc3)c(=O)[nH]c2=O)c1,-12%,?,3%,-28%,-4%,45µM*
CC(=O)N(C)c1ccc(NC(=O)Nc2ccc(C)c(C)c2)cc1,21%,?,2%,-14%,-8%,24%
CC1(C)O[C@@H]2[C@H](O1)[C@@H](COS(=O)(=O)O)O[C@H]2n1cnc2c(N)ncnc21,-6%,51%,-11%,30%,3%,?
COc1ccc(S(=O)(=O)N(CC(C)C)C2CCS(=O)(=O)C2)cc1OC (configuration not stated),-7%,35%,-6%,13%,-14%,1%
CCOC(=O)C(C)n1cnc2c(nnn2Cc2ccc(C)cc2)c1=O (configuration not stated),-9%,5%,0%,-7%,0%,6%
CCc1c(C)sc2c1CCN(C(=O)Nc1cc(C)ccc1C)C2c1ccc(OC)cc1 (configuration not stated),/,/,/,/,18%,7%
CN(C)CCNc1nc2sc3c(c2c(=O)n1CCc1ccccc1)CCCCC3,122%,2.3µM*,-1%,2.1µM*,-2%,-2%
COc1cc2c(cc1N/C=C(\C#N)c1nc(-c3ccc(F)cc3)cs1)oc1ccccc12,-13%,?,0%,9.3µM*,-1%,-9%
CSc1ccc(CN2CCC(CO)(CCOc3ccccc3)CC2)cc1,42%,-26%,-5%,?,-9%,12%
CCOC(=O)CS(=O)(=O)c1ccccc1,-13%,2%,6%,2.9µM*,4%,?
CCOc1ccccc1NC(=O)COc1ccc2ccc(=O)oc2c1,-21%,?,-1%,6%,?,-3%
C/C(=N\NC(=S)Nc1ccc(F)cc1)C1CC1,-40%,12µM*,3%,?,6%,0%
C=CCOC(=O)C1=C(C)OC(N)=C(C#N)C1c1ccoc1 (configuration not stated),-26%,16%,8%,-7%,?,20µM*
COc1ccc(CNC(=O)C2CCN(Cc3nc(-c4ccc(OC)c(OC)c4)oc3C)CC2)cc1,/,/,/,/,1%,-3%
CCCN1CCN(CCCNC(=O)c2cc3c(=O)oc4ccc(C)cc4c3s2)CC1,-10%,?,-1%,13%,5%,32%
O=C(NNC(=O)c1ccccc1Br)c1ccncc1,0%,10µM*,2%,24%,?,18%
O=C(NC(=S)Nc1ccc(CN2CCOCC2)cc1)c1cccc([N+](=O)[O-])c1,-1%,23%,-24%,16%,-13%,89µM*
CCOC(=O)C1CCN(C(=O)CCS(=O)(=O)Cc2ccccc2)CC1,-1%,13%,1%,0%,0%,45µM*
CCCc1ccc(OCc2ccc(C(=O)N/N=C/c3cccnc3)o2)cc1,40%,33%,-5%,23%,-11%,-3%
SMILES,AmpC no deterg,Pf growth 96h,SARS PLP yeast,Pf growth 48h,AmpC detergent,Sm TGR block
C[C@@]12C(=O)OC(=O)[C@]1(C)[C@H]1CC[C@@H]2O1,/,1µM*,/,2µM*,/,/
Cc1ccc(-c2nc(CSCC(=O)N3CCOCC3)c(C)o2)cc1,49%,i,4%,?,-2%,5%
Cc1ccc(N(C)C2=NC(=O)CS2)cc1Cl,-8%,?,6%,2.1µM*,-15%,-6%
COc1ccc(CCNC(=O)NCc2noc3ccc(C)cc23)c(OC)c1,/,/,/,/,3%,-8%
COc1cc(C2C=C(C34CC5CC(CC(C5)C3)C4)NC(=S)N2)cc(OC)c1OC (configuration not stated),11%,1µM*,12%,/,5%,5%
CC1=CC(=O)O[C@@H]1[C@@]1(C)C[C@H]2OC(=O)C[C@H]3[C@@H](C)C(=O)C(O)=C1[C@@]23CO,-21%,15µM*,3%,13µM*,-7%,-19%
NC(=O)c1c(NC(=O)CN2CCOCC2)sc2c1CCC2,6%,13%,2%,13%,-14%,35µM*
COc1ccc(CCNC(=O)c2c(C)oc3ncnc(N4CCOCC4)c23)c(OC)c1,/,/,/,/,2%,6%
COc1cccc(NC(=O)C2Cc3ccccc3CN2C(=O)c2ccco2)c1 (configuration not stated),0%,-17%,-6%,?,-14%,35µM*
CC(=O)NCCCC(=O)NNC1CC(=O)N(c2cccc(Cl)c2)C1=O (configuration not stated),-27%,20%,-7%,9%,6%,11µM*
COc1ccc(Cn2c(SCc3ccccc3C)nc3cc(OC)c(OC)cc3c2=N)cc1,150%,1.7µM*,-2%,5.9µM*,-6%,-21%
COc1ccc(CCNC(=O)CSc2ccc(-c3ccccc3)nn2)cc1OC,4%,-5%,-7%,-9%,-7%,14%
COC(=O)c1ccc(C23CC4(C2)[C@H](CN(Cc2ccc(C(F)(F)F)cc2)[C@@H]4c2ccccc2)C3c2ccc(Cl)nc2)cc1 (some centres not stated),5%,12µM*,-2%,5.2µM*,-8%,?
C=CCN1CCc2cc(O)c(O)cc2C(c2ccccc2)C1 (configuration not stated),-13%,?,/,12µM*,?,?
CCOCCCn1c(=S)[nH]c2cc(C(=O)N3CCN(C)CC3)ccc2c1=O,-6%,/,8%,-1%,?,7%
CCCCN1CC(=O)N2[C@H]3c4cc(Cl)ccc4OC[C@@H]3[C@H](C(=O)OCC)[C@]2(C)C1=O,126%,?,-5%,?,4%,-21%
Cc1ccc(NC(=O)C2CCCN2C(=O)OCc2ccccc2)c(C)c1 (configuration not stated),18%,-1%,-2%,0%,-3%,15%
N#Cc1ccc(CN2CCN(C(=O)CN3C(=O)NC4(CCCC4)C3=O)CC2)cc1,10%,15%,0%,-2%,-16%,0%
CN(CCCC[C@H](CNCc1ccc(-c2ccccc2)cc1)N1C[C@H](c2ccccc2)N(CCc2ccc(Cl)c(Cl)c2)C(=O)C1=O)Cc1ccc(-c2ccccc2)cc1,56%,3.7µM*,-13%,?,2%,-31%
CCCCc1cc(=O)oc2c(CN3CCCC3)c(O)ccc12,-7%,?,0%,?,-10%,-12%
CCN(CC)c1ccc(NC(=O)c2cnn(-c3ccccc3)c2-n2cccc2)c(C)c1,/,/,/,/,13%,1%
